Results on 17 molecules are retold here after PubChem BioAssay.

Assay [1] concerns Human papillomavirus type 1a protein E7 (residues 44-93). The experiment in a line: small molecules binding HPV E7 44-93 – biochemical, small-molecule microarray, residues 44-93, 635 nm fluorescence, primary screen (AID 1108).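 Also: E7 fragment applied at 1 µg/mL in TBST for 1 h at 4 C; score combines spot fluorescence with its signal to noise ratio.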 The note with it: fluorescence 635 nm, higher = more signal.
Assay [2] in a line: hepatitis C replication reporter changes, two-sided – Huh7 cells, luciferase reporter, HCV replication inhibitor project, primary screen (AID 1109).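 Also: huh7 hepatoma cells harbouring a luciferase neomycin HCV replicon reporter; luciferase luminescence as measure of HCV replicon replication; test concentration not given here.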 The settings on record: Huh7 HCV replicon luciferase reporter, 48 h; higher = more signal.
The target in assay [3] is Left-right determination factor 2 (Homo sapiens) (UniProt O00292). The assay can be described thus: small molecules binding LEFTY2 protein – biochemical, small-molecule microarray, 635 nm fluorescence scan, primary screen (AID 1110). The settings on record: higher = more signal.
For assay [4], the target named is Calmodulin-1 (Homo sapiens) (UniProt P0DP23). The experiment in a line: small molecules binding calmodulin-1 with EGTA – biochemical, small-molecule microarray, Cy5-labelled CALM1, profiling panel (AID 1111).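 Also: labelled calmodulin applied in Tris saline Tween buffer holding calcium plus EGTA and DTT.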 The note with it: Cy5-CALM1 binding fluorescence, higher = more signal.
Assay [5] shares this target. The assay can be described thus: small molecules binding Ca-loaded calmodulin-1 – biochemical, small-molecule microarray, Cy5-labelled CALM1, plus calcium, artefact control for SMM control-protein annotation, profiling panel (AID 1112).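 Also: score merges spot fluorescence with signal to noise from triplicate slides.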 The note with it: Cy5-CALM1 binding fluorescence, higher = more signal.
The nature of assay [6]: probe aWnt5a binding to arrayed compounds – biochemical, biotinylated probe, 635/667 nm fluorescence, primary screen (AID 1113).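 Also: score merges 667 nm fluorescence intensity with signal-to-noise per printed feature.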 The settings on record: small-molecule microarray, higher = more signal.
A short description of assay [7]: probe aShh binding to arrayed compounds – biochemical, biotinylated probe, 635/667 nm fluorescence, primary screen (AID 1114).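 Also: probe is biotin-labelled aShh protein from a stem cell growth factor screen; measures binding of labelled protein to compounds printed on the slide; score merges feature fluorescence at 667 nm with signal-to-noise.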 The note with it: small-molecule microarray, higher = more signal.
A short description of assay [8]: probe aNog binding to arrayed compounds – biochemical, biotinylated probe, 635/667 nm fluorescence, primary screen (AID 1115).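 Also: probe is biotinylated aNog protein used at 0.15 µg/mL for 1 h at 4 C; z-score combines 667 nm fluorescence of each spot with its signal to noise.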 The settings on record: small-molecule microarray, higher = more signal.
Assay [9] concerns the target Torsin-1A-interacting protein 1 (Homo sapiens) (UniProt Q5JTV8). The experiment in a line: compound microarray binding of lysate hLAP1 – cell lysate, small-molecule microarray, COS7 lysate, 635/667 nm fluorescence, primary screen (AID 1116). The settings on record: 635 nm fluorescence, higher = more signal.
In assay [10] the target is Alpha-bungarotoxin (Bungarus multicinctus) (UniProt P60615). The assay can be described thus: compounds binding labelled alpha-BTX control protein – biochemical, small-molecule microarray, Alexa647 label, 635/667 nm fluorescence, artefact control for SMM control protein annotation, profiling panel (AID 1117). The note with it: alpha-BTX-A647 binding fluorescence, higher = more signal.
Alpha-bungarotoxin (Bungarus multicinctus), sequence (P60615 whole entry, looked up): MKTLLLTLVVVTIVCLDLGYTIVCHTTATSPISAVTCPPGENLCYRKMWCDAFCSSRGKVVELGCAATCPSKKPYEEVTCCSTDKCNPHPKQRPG

Left-right determination factor 2 (Homo sapiens), sequence (O00292 whole entry, looked up): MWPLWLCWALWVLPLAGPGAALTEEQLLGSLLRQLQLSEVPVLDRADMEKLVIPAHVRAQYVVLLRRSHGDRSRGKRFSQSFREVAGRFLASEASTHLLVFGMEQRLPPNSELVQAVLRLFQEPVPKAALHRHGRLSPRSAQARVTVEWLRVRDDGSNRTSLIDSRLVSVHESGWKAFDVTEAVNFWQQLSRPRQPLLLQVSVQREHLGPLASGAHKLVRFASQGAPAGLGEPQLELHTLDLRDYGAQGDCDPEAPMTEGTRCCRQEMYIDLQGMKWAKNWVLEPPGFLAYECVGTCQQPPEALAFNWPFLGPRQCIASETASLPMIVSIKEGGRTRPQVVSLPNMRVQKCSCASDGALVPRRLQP
Torsin-1A-interacting protein 1 (Homo sapiens), sequence (Q5JTV8 whole entry, looked up): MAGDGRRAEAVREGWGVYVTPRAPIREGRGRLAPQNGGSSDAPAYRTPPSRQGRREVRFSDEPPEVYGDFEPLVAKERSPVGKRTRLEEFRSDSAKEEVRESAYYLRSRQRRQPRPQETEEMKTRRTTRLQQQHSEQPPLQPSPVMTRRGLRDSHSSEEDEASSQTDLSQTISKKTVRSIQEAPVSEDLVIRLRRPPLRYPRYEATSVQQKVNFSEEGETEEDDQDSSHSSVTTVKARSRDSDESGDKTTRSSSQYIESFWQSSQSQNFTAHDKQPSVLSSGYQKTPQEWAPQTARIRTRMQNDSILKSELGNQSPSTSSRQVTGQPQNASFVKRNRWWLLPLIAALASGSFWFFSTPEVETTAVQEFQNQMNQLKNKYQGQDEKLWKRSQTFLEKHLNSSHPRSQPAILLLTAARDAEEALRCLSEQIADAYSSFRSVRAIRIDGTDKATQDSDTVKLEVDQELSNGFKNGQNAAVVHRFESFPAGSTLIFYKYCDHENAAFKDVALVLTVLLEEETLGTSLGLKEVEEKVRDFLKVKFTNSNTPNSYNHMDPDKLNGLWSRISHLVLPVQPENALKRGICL

As for `COC(=O)CC=C[C@@H](C)[C@H](OCc1cccc(-c2ccccc2)c1)C1CCCCC1`, the composite z-score in assay [1] was -0.533; in assay [3], 0.134; in assay [4], -0.532; in assay [5], 0.472; in assay [6] it was -0.12; in assay [7], -0.0694. In addition, the composite z-score in [8] was -0.168; in assay [9], 0.14; in assay [10], 1.9. The z-score in [2] was determined as 1.04.

As for `CC(CCN1CCc2nc(-c3ccccc3)c(-c3ccccc3)cc2C1)=NOC[C@@H](O)[C@H]1O[C@@H]2OC(C)(C)O[C@@H]2[C@H]1O`, the composite z-score in assay [1] was 1.12; in [3], 0.642; in assay [4] it was 0.12; in assay [5], -0.233; in assay [6] it was -0.139; in [7] it was -0.0709. Moreover, the values for the composite z-score in assay [8], in assay [9] and in assay [10] were -0.353, 0.825 and 0.673, respectively. The molecule further gave a z-score in [2] of -2.73.

Regarding `CO[C@H]1COC(=O)[C@H](C)NC(=O)CC=C[C@@H](C)[C@H](OC)COC(=O)[C@@H](OCc2ccccc2)C=C[C@@H]1C`, the composite z-score was -0.112 in assay [1]; 0.591 in assay [3]; -0.306 in assay [4]; -1.32 in [5]; -0.233 in assay [6]; -0.279 in assay [7]. Besides, the composite z-score was 0.0021 in assay [8], 0.129 in assay [9] and -0.233 in assay [10]. The z-score in assay [2] is -0.339.

In the case of `C=COC[C@@H]1CN2[C@@H](CC[C@@H](C)[C@@H]2c2ccc(Br)cc2)C(=O)O1`, the composite z-score in [1] is -0.0205; in assay [3], -0.0429; in assay [4], -0.941; in [5], -1.26; in assay [6], -0.124; in assay [7], 0.0284. Moreover, the composite z-score in assay [8] was -0.0079; in assay [9] it was -0.111; in assay [10] it was 0.259. The z-score in [2] is -0.0522.

As for `COc1cccc([C@H]2Oc3ccc(OC)cc3C(=NO[C@@H]3O[C@H](COC(C)=O)[C@@H](OC(C)=O)[C@H](OC(C)=O)[C@H]3OC(C)=O)[C@@H]2O)c1`, the composite z-score in assay [1] was 0.104; in [3], 0.507; in assay [4] it was -0.446; in assay [5], -0.552; in [6], 0.0206; in assay [7], 0.137. The results for the composite z-score in assay [8], in [9] and in assay [10] were 0.124, -0.178 and -0.275, respectively. Further, in [2], the z-score was -1.12.

With `C[C@@H]1CC[C@H]2C(=O)O[C@@H](COc3ccc(C(C)(C)C)cc3)CN2[C@@H]1c1ccc(Br)cc1`, the composite z-score in assay [1] was -0.631; in [3], -0.403; in assay [4] it was -0.121; in assay [5], 0.578; in assay [6] it was -0.179; in assay [7], -0.289. For the same molecule, the composite z-score was 0.105 in assay [8], -0.319 in assay [9] and 0 in [10]. Further, in assay [2], the z-score was -0.0485.

For `COC(=O)[C@H](C)NC(=O)CCC1CC(OC(=O)NCc2ccc3c(c2)OCO3)CC2(CCCC(COC(=O)NCC(c3ccccc3)c3ccccc3)O2)O1` (stereo not given in full), the composite z-score in assay [1] is 1.42; in assay [3] it was 0.739; in [4] it was 0.869; in assay [5], -0.663; in [6], -0.0037; in [7], -0.229. Further, the composite z-score was -0.11 in assay [8], 0.587 in assay [9] and 1.04 in assay [10]. The molecule further registered a z-score in assay [2] of 0.327.

On to `C#CCCCON=C1C[C@@H](O)[C@@H](O)[C@@H]2[C@@H]3C(=O)N(c4cccc(Oc5ccccc5)c4)C(=O)[C@@H]3CC[C@H]12`, for which the composite z-score in [1] was -0.578; in [3] it was -0.914; in [4] it was -0.423; in assay [5], 0.361; in [6], -0.172; in assay [7], -0.138. Also, the composite z-score was -0.237 in assay [8], 0.441 in [9] and -0.702 in assay [10]. In assay [2], the z-score came to 0.18.

On to `CCOC(=O)NN=C1C[C@@H](O)[C@@H](O)[C@@H]2[C@@H]3C(=O)N([C@@H](C)c4ccccc4)C(=O)[C@@H]3CC[C@H]12`, for which the composite z-score in [1] was 0.171; in [3], 0.0792; in assay [4], -0.258; in [5] it was -0.453; in assay [6], -0.124; in assay [7], -0.117. In addition, the composite z-score in assay [8] was -0.287; in assay [9] it was 2.53; in assay [10], -0.0914. Besides, the z-score in assay [2] is -0.789.

Turning to `COC(=O)[C@H](C)NC(=O)CCC1CC(OC(=O)NCc2ccc3c(c2)OCO3)CC2(CCCC(COC(=O)NCc3cccc(C(F)(F)F)c3)O2)O1` (stereo not given in full), the composite z-score in [1] was 0.817; in assay [3], 1.11; in [4], 0.601; in assay [5], -0.311; in assay [6] it was -0.113; in assay [7], 0.0756. For the same molecule, the composite z-score was found to be 0.33 in [8], 0.794 in assay [9] and 0.446 in assay [10]. The same molecule returned a z-score in assay [2] of -1.79.

In the case of `CO[C@H]1COC(=O)CCC[C@@H](C)[C@H](OC)COC(=O)[C@@H](C)NC(=O)CC=C[C@@H]1C`, the composite z-score in [1] is -1.44; in assay [3], 1.19; in assay [4], -0.654; in [5] it was -1.61; in [6] it was -0.117; in assay [7] it was 0.0483. The values for the composite z-score in assay [8], in [9] and in assay [10] were -0.0684, 0.992 and -0.314, respectively. Further, the z-score in assay [2] is -1.29.

In the case of `CCOC(=O)[C@H](CC(C)C)NC(=O)CCC1CC(OC(=O)NCc2ccc3c(c2)OCO3)CC2(CCCC(COC(=O)NCC(c3ccccc3)c3ccccc3)O2)O1` (stereo not given in full), the composite z-score in assay [1] is 0.506; in assay [3] it was 0.426; in assay [4], -0.378; in assay [5], -0.443; in assay [6], -0.169; in [7], -0.262. For the same molecule, the values for the composite z-score in assay [8], in assay [9] and in assay [10] were -0.137, 0.126 and 0.443, respectively. In [2], the z-score is -0.0319.

On to `CCOC(=O)[C@H](Cc1ccccc1)NC(=O)CCC1CC(OC(=O)NCc2cccc3ccccc23)CC2(CCCC(COC(=O)NCc3cccc(C(F)(F)F)c3)O2)O1` (stereo not given in full), for which the composite z-score was 0.72 in assay [1]; -0.131 in [3]; 0.716 in [4]; 0.143 in assay [5]; -0.0816 in assay [6]; -0.345 in assay [7]. In addition, the figures for the composite z-score in assay [8], in assay [9] and in [10] were -0.213, 0.465 and 0.362, respectively. Besides, the z-score in assay [2] was -0.771.

On to `C#CCCCON=C1C[C@@H](O)[C@@H](O)[C@@H]2[C@@H]3C(=O)N(C(C)(C)C)C(=O)[C@@H]3CC[C@H]12`, for which the composite z-score in assay [1] is -0.149; in [3], -0.0304; in assay [4] it was -0.245; in assay [5] it was -0.0493; in assay [6] it was 0.0926; in assay [7] it was -0.154. Further, the results for the composite z-score in assay [8], in assay [9] and in assay [10] were -0.0675, -0.0059 and 1.27, respectively. The same molecule gave a z-score in assay [2] of -0.134.

As for `Cc1cc2c(c(=O)o1)[C@@H](O)[C@H]1O[C@H]1C2=O`, the composite z-score in assay [1] was -0.0158; in [3] it was 0.384; in assay [4], -0.374; in assay [5], -0.876; in [6] it was -0.154; in assay [7] it was -0.243. For the same molecule, the composite z-score is -0.265 in [8], 0.27 in assay [9] and 0.56 in [10]. In assay [2], the z-score is 0.73.

As to `CCCNC(=O)OC[C@H]1O[C@H](CCON=C(C)CCC(=O)OC[C@H]2O[C@H](c3ccccc3)C=C[C@@H]2Oc2ccc(OC)cc2)C=C[C@@H]1Oc1ccc(OC)cc1`, the composite z-score is -0.996 in assay [1]; -0.126 in assay [3]; -0.449 in assay [4]; -0.678 in [5]; -0.0685 in assay [6]; -0.138 in assay [7]. The composite z-score was -0.0039 in [8], 0.23 in [9] and -0.183 in [10]. Further, in [2], the z-score was -1.17.

Regarding `O=C1C=C[C@@H](O)[C@@H]2[C@@H]3C(=O)N(C[C@@H]4CCCO4)C(=O)[C@@H]3CC[C@@H]12`, the composite z-score in [1] was 0.0168; in assay [3], 0.449; in assay [4], -0.202; in assay [5] it was -0.78; in [6], -0.124; in assay [7] it was 0.111. The composite z-score in assay [8] is -0.176; in [9] it was 0.206; in assay [10] it was 0.33. In assay [2], this molecule gave a z-score of -0.848.
